# Experimental data reported in PubChem BioAssay (NCI).
# Compounds without any hit were thinned out: in the full panel of roughly 83,000, 20% have a hit.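 Negative percent growth values reflect cell death: -40 means 40% of the cells present at the start died, and -100 means all died.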 Active and inactive are the calls of the source. Rule for the calls: active = growth percent below 10; inactive = the rest.
# Tested on: DU-145 prostate
# Experiment: NCI-60 one-dose screen, 48 h (100 = growth as untreated, 0 = no growth, -100 = all killed)
# Settings: 10 µM unless noted
row,Structure (SMILES),growth
1,CCC1S/C(=N\N=C(/C)c2ccco2)N(c2ccccc2)C1=O (stereo not drawn),123% (inactive)
2,C#C[C@H](O)/C=C/CCCCCCC#C[C@H](O)CC[C@@H](O)C#CCCCCCC/C=C/[C@@H](O)C#C,95.7% (inactive)
3,O=[N+]([O-])c1cccc2cc(S(=O)(=O)O)ccc12,105% (inactive)
4,Nc1ccc(S(=O)(=O)Nc2cc(I)cc(I)c2)cc1,124% (inactive)
5,O=C(Nc1ccc(-n2cc(-c3ccncc3)c(-c3ccc(O)c(Cl)c3)n2)cc1)Nc1cc(C(F)(F)F)cc(C(F)(F)F)c1,80.6% (inactive)
6,O[C@@H]1CCO[C@H](c2ccc3ccccc3c2)C1,102% (inactive)
7,COc1cc(Cn2cc3c(c2)-c2onc(CO)c2CC3)cc(OC)c1OC,103% (inactive)
8,CN(C)CCS(=O)(=O)Nc1cc(-c2ccc3ncnc(Nc4ccc(F)c(Cl)c4)c3c2)cnc1Cl,-3.31% (active)
9,CCN(CC)c1ccc(C2CC(c3cc(OC)c(OC)c(OC)c3)=NN2)cc1 (stereo not drawn),-36.1% (active)
10,CCn1cc(C(=O)O)c(=O)c2cc(F)c(N3CCN(CC(=O)Nc4ccc(C(C)=O)cc4)CC3)cc21,111% (inactive)
11,CCOc1ccc(-n2c(-c3cc(OC)c(OC)c(OC)c3)nnc2-c2ccc(OC)cc2N)cc1,57.6% (inactive)
12,COc1ccc(/C(=C/c2cc(OC)c(OC)c(OC)c2)[N+](=O)[O-])cc1,16.3% (inactive)
13,O=C(Nc1cccc([N+](=O)[O-])c1)Nc1cccc([N+](=O)[O-])c1,42.2% (inactive)
14,COc1ccc(-c2nn(-c3ccc(NC(=O)Nc4cc(C(F)(F)F)cc(C(F)(F)F)c4)cc3)cc2-c2ccncc2)cc1Cl,30.4% (inactive)
15,O=c1c2ccccc2sc2c(NCCCNCCO)nc3ccccc3c12,16.5% (inactive)
16,O=C(NNC(=O)c1ccc([N+](=O)[O-])cc1)c1ccc([N+](=O)[O-])cc1,113% (inactive)
17,CCN(CC)C(=O)C1CCN(C(=O)c2ccccc2)CC1,109% (inactive)
18,O=S(=O)(O)c1ccc(F)cc1,103% (inactive)
19,Cc1cc(SCc2ccc(Cl)cc2Cl)nc(SCc2ccc(Cl)cc2Cl)n1,105% (inactive)
20,CCOC(=O)c1noc2c1CCc1cn(Cc3cc(OC)cc(OC)c3)cc1-2,104% (inactive)

row,Structure (SMILES),growth
1,CC(C)(C)C(=O)Nc1nc2c(s1)CCc1ccn(S(=O)(=O)c3ccccc3)c1-2,99.1% (inactive)
2,CCCCCCCCCCCCCCCCNc1ccccc1,107% (inactive)
3,Cc1nc(N)nc(SCc2ccccc2)c1Br,104% (inactive)
4,O=S(c1ccccc1)c1ccc2nnnn2n1 (stereo not drawn),105% (inactive)
5,O=C1COc2ccccc2C(=O)N1CCCCN1CCCCC1,93.7% (inactive)
6,O=C(COc1ccc(Cl)cc1Cl)N1N=C(c2ccc(Cl)cc2Cl)CC1(O)c1cc(F)c(Cl)cc1Cl (stereo not drawn),123% (inactive)
7,CC(CCC(=O)O)[C@H]1CCC2C3C(=O)C[C@@H]4CC(=O)CC[C@]4(C)C3CC(=O)[C@@]21C (stereo partly drawn),114% (inactive)
8,COc1ccc(-c2nn(-c3ccc(NC(=O)Nc4ccc(Cl)c(C(F)(F)F)c4)cc3)cc2-c2ccncc2)cc1Cl,20.5% (inactive)
9,O=C1COc2ccccc2C(=O)N1CCCCNc1ccccc1,96.3% (inactive)
10,O=C1CCC(c2c(O)cc(O)c3c(=O)c(O)c(-c4ccc(O)c(O)c4)oc23)N1 (stereo not drawn),105% (inactive)
11,CCCCCCCCCCCCCCCC(=O)NS(=O)(=O)OC[C@H]1O[C@@H](n2cnc3c(N)ncnc32)[C@H](O)[C@@H]1O,-33.6% (active)
12,CN(CCNCc1ccccn1)CCNCc1ccccn1,11.3% (inactive)
13,CCN(CC)CCNCC(O)Cc1ccc(OC)cc1 (stereo not drawn),110% (inactive)
14,CN1CCN(Cn2nc(-c3cc(Cl)cc(Cl)c3Cl)n(/N=C/c3ccc(Cl)cc3)c2=S)CC1,102% (inactive)
15,Cn1cnc([N+](=O)[O-])c1N1c2ccncc2Sc2ccncc21,108% (inactive)
16,O=C(O)c1cccc2oc(-c3ccccc3O)nc12,63.6% (inactive)
17,Nn1c(CN2CCN(c3cc4c(cc3F)c(=O)c(C(=O)O)cn4C3CC3)CC2)n[nH]c1=S,107% (inactive)
18,Cc1ccc2nc(-c3ccc(-n4on4-c4ccc(/C=C/c5ccc(-n6on6-c6ccc(-c7nc8ccc(C)cc8s7)cc6)cc5S(=O)(=O)O)c(S(=O)(=O)O)c4)cc3)sc2c1,111% (inactive)
19,CC(C)(C)NCC(O)COc1c(Br)c(Br)c(Br)c2c1OC(C)(C)C2 (stereo not drawn),-59.5% (active)

# Tested on: K-562 leukemia
# Experiment: as above
# Settings: 10 µM unless noted
row,Structure (SMILES),growth
1,CCC1S/C(=N\N=C(/C)c2ccco2)N(c2ccccc2)C1=O (stereo not drawn),120% (inactive)
2,C#C[C@H](O)/C=C/CCCCCCC#C[C@H](O)CC[C@@H](O)C#CCCCCCC/C=C/[C@@H](O)C#C,11.7% (inactive)
3,O=[N+]([O-])c1cccc2cc(S(=O)(=O)O)ccc12,80.7% (inactive)
4,Nc1ccc(S(=O)(=O)Nc2cc(I)cc(I)c2)cc1,78.5% (inactive)
5,O=C(Nc1ccc(-n2cc(-c3ccncc3)c(-c3ccc(O)c(Cl)c3)n2)cc1)Nc1cc(C(F)(F)F)cc(C(F)(F)F)c1,57.6% (inactive)
6,O[C@@H]1CCO[C@H](c2ccc3ccccc3c2)C1,98.3% (inactive)
7,COc1cc(Cn2cc3c(c2)-c2onc(CO)c2CC3)cc(OC)c1OC,78.5% (inactive)
8,CN(C)CCS(=O)(=O)Nc1cc(-c2ccc3ncnc(Nc4ccc(F)c(Cl)c4)c3c2)cnc1Cl,9.31% (active)
9,CCN(CC)c1ccc(C2CC(c3cc(OC)c(OC)c(OC)c3)=NN2)cc1 (stereo not drawn),5.52% (active)
10,CCn1cc(C(=O)O)c(=O)c2cc(F)c(N3CCN(CC(=O)Nc4ccc(C(C)=O)cc4)CC3)cc21,94.6% (inactive)
11,CCOc1ccc(-n2c(-c3cc(OC)c(OC)c(OC)c3)nnc2-c2ccc(OC)cc2N)cc1,70.3% (inactive)
12,COc1ccc(/C(=C/c2cc(OC)c(OC)c(OC)c2)[N+](=O)[O-])cc1,3.58% (active)
13,O=C(Nc1cccc([N+](=O)[O-])c1)Nc1cccc([N+](=O)[O-])c1,15.3% (inactive)
14,COc1ccc(-c2nn(-c3ccc(NC(=O)Nc4cc(C(F)(F)F)cc(C(F)(F)F)c4)cc3)cc2-c2ccncc2)cc1Cl,17.2% (inactive)
15,O=c1c2ccccc2sc2c(NCCCNCCO)nc3ccccc3c12,-39.5% (active)
16,O=C(NNC(=O)c1ccc([N+](=O)[O-])cc1)c1ccc([N+](=O)[O-])cc1,93.6% (inactive)
17,CCN(CC)C(=O)C1CCN(C(=O)c2ccccc2)CC1,99.1% (inactive)
18,O=S(=O)(O)c1ccc(F)cc1,85% (inactive)
19,Cc1cc(SCc2ccc(Cl)cc2Cl)nc(SCc2ccc(Cl)cc2Cl)n1,110% (inactive)
20,CCOC(=O)c1noc2c1CCc1cn(Cc3cc(OC)cc(OC)c3)cc1-2,102% (inactive)

row,Structure (SMILES),growth
1,CC(C)(C)C(=O)Nc1nc2c(s1)CCc1ccn(S(=O)(=O)c3ccccc3)c1-2,69% (inactive)
2,CCCCCCCCCCCCCCCCNc1ccccc1,79.8% (inactive)
3,Cc1nc(N)nc(SCc2ccccc2)c1Br,88.4% (inactive)
4,O=S(c1ccccc1)c1ccc2nnnn2n1 (stereo not drawn),-9.22% (active)
5,O=C1COc2ccccc2C(=O)N1CCCCN1CCCCC1,50% (inactive)
6,O=C(COc1ccc(Cl)cc1Cl)N1N=C(c2ccc(Cl)cc2Cl)CC1(O)c1cc(F)c(Cl)cc1Cl (stereo not drawn),64.4% (inactive)
7,CC(CCC(=O)O)[C@H]1CCC2C3C(=O)C[C@@H]4CC(=O)CC[C@]4(C)C3CC(=O)[C@@]21C (stereo partly drawn),94.2% (inactive)
8,COc1ccc(-c2nn(-c3ccc(NC(=O)Nc4ccc(Cl)c(C(F)(F)F)c4)cc3)cc2-c2ccncc2)cc1Cl,10.3% (inactive)
9,O=C1COc2ccccc2C(=O)N1CCCCNc1ccccc1,68.5% (inactive)
10,O=C1CCC(c2c(O)cc(O)c3c(=O)c(O)c(-c4ccc(O)c(O)c4)oc23)N1 (stereo not drawn),96.1% (inactive)
11,CCCCCCCCCCCCCCCC(=O)NS(=O)(=O)OC[C@H]1O[C@@H](n2cnc3c(N)ncnc32)[C@H](O)[C@@H]1O,8.9% (active)
12,CN(CCNCc1ccccn1)CCNCc1ccccn1,2.92% (active)
13,CCN(CC)CCNCC(O)Cc1ccc(OC)cc1 (stereo not drawn),105% (inactive)
14,CN1CCN(Cn2nc(-c3cc(Cl)cc(Cl)c3Cl)n(/N=C/c3ccc(Cl)cc3)c2=S)CC1,73.9% (inactive)
15,Cn1cnc([N+](=O)[O-])c1N1c2ccncc2Sc2ccncc21,83.2% (inactive)
16,O=C(O)c1cccc2oc(-c3ccccc3O)nc12,60.9% (inactive)
17,Nn1c(CN2CCN(c3cc4c(cc3F)c(=O)c(C(=O)O)cn4C3CC3)CC2)n[nH]c1=S,101% (inactive)
18,Cc1ccc2nc(-c3ccc(-n4on4-c4ccc(/C=C/c5ccc(-n6on6-c6ccc(-c7nc8ccc(C)cc8s7)cc6)cc5S(=O)(=O)O)c(S(=O)(=O)O)c4)cc3)sc2c1,99.2% (inactive)
19,CC(C)(C)NCC(O)COc1c(Br)c(Br)c(Br)c2c1OC(C)(C)C2 (stereo not drawn),-34.9% (active)
